The target in assay [1] is Cellular tumor antigen p53 (Homo sapiens) (UniProt P04637). The experiment in a line: Primary qHTS for small molecule compounds that upregulate eGFP-tagged delta133p53alpha (in C-terminal) cells. (AID 2060324). Note: potency is the fitted concentration of half-maximal effect. Summed up:
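Concentration-response screen: compounds titrated onto pre-induced NCI-H358 D133p53a-eGFP cells, incubated one day, fixed with 3.5% PFA. Per-cell GFP peak intensity was gated, then normalized against intraplate controls.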

Assay [2] addresses Aldehyde dehydrogenase, mitochondrial (Homo sapiens) (UniProt P05091). Kind of assay: qHTS for Inhibitors of the Aldehyde Dehydrogenase Family (ALDH2) Validation screens (AID 2061302; active = well fitted inhibition curve with a large enough effect; title and protocol of this record describe different tests;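 note: plate controls were DMSO vehicle for no effect and maximal DPI positive control response for full effect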).
The target is the same in assay [3]. Kind of assay: qHTS for Inhibitors of the Aldehyde Dehydrogenase Family (ALDH2) Primary screen (AID 2061308).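 Note: plate controls were vehicle for no effect and reference inhibitor for full effect; nearly all actives have a fitted effect of over 55% in size.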
The target in assay [4] is Retinaldehyde dehydrogenase 3 (Homo sapiens) (UniProt P47895). Kind of assay: qHTS for Inhibitors of the Aldehyde Dehydrogenase Family (ALDH1A3) Validation screen (AID 2061312). Note: % is set by controls: 0 for no effect and ±100 for the full control effect; nearly all actives have a fitted effect of over 45% in size.
Assay [5] shares this target. The experiment in a line: qHTS for Inhibitors of the Aldehyde Dehydrogenase Family (ALDH1A3) Primary screen (AID 2061315).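 Note: plate controls were DMSO vehicle for no effect and reference inhibitor for full effect.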
Assay [6] is described as follows: BET inhibitor-based combinations targeting novel dependencies in MECOM-rearranged (r) AML: OCI-AML3 cell line (AID 2202232). Note: nearly all actives have a fitted effect of over 35% in size. Note: potency is the fitted concentration of half-maximal effect. The settings on record: Potency: OCI-AML3 viability. Summed up:
(§1)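 Luminescent ATP readout (CellTiter-Glo) after 48 hr drug exposure gives viability. Curves span 11 concentrations and are normalized to DMSO and empty wells. Activity is reported as area under the curve and its Z-transform within each cell line.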

A short description of assay [7]: BET inhibitor-based combinations targeting novel dependencies in MECOM-rearranged (r) AML: HNT-34 cell line (AID 2202234). Note: nearly all actives have a fitted effect of over 35% in size. Note: potency is the fitted concentration of half-maximal effect. In short, it runs like this:
(§2)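 Luminescent ATP readout (CellTiter-Glo, 15 min at room temperature) after 48 hr drug exposure gave viability. Dose-response curves, normalized to DMSO and empty-well controls, were summarized as area under the curve and its mean-centred Z-score.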

The nature of assay [8]: BET inhibitor-based combinations targeting novel dependencies in MECOM-rearranged (r) AML: UCSD-AML1 cell line (AID 2202235). Note: nearly all actives have a fitted effect of over 40% in size. Note: potency is the fitted concentration of half-maximal effect. Summed up:
as §2

Assay [9] can be described thus: BET inhibitor-based combinations targeting novel dependencies in MECOM-rearranged (r) AML: AML-191 cell line (AID 2202236; note: nearly all actives have a fitted effect of over 35% in size; note: potency is the fitted concentration of half-maximal effect). In short, it runs like this:
as §1

Assay [10] can be described thus: BET inhibitor-based combinations targeting novel dependencies in MECOM-rearranged (r) AML: AML-194 cell line (AID 2202237; note: nearly all actives have a fitted effect of over 40% in size; note: potency is the fitted concentration of half-maximal effect). In short, it runs like this:
as §1

A short description of assay [11]: qHTS for Inhibitors of the Aldehyde Dehydrogenase Family (ALDH1A2, ALDH1A3, ALDH2, ALDH3A1) (AID 2061307). For Potency: test system not described further here; potency is the fitted concentration of half-maximal effect. Note: nearly all actives have a fitted effect of over 50% in size.
Assay [12] addresses Retinaldehyde dehydrogenase 3 (Homo sapiens) (UniProt P47895). Kind of assay: qHTS for Inhibitors of the Aldehyde Dehydrogenase Family (ALDH1A3) Confirmatory screens (AID 2061311). Note: nearly all actives have a fitted effect of over 60% in size. Note: potency is the fitted concentration of half-maximal effect.
The target in assay [13] is Retinal dehydrogenase 2 (Homo sapiens) (UniProt O94788). Kind of assay: qHTS for Inhibitors of the Aldehyde Dehydrogenase Family (ALDH1A2) Confirmation screens (AID 2061314). Note: nearly all actives have a fitted effect of over 65% in size. Note: potency is the fitted concentration of half-maximal effect.
The target of assay [14] is Aldehyde dehydrogenase 1A1 (Homo sapiens) (UniProt P00352). The experiment in a line: qHTS for Inhibitors of the Aldehyde Dehydrogenase Family (ALDH1A1) Confirmatory screens (AID 2061316). Note: nearly all actives have a fitted effect of over 65% in size. Note: potency is the fitted concentration of half-maximal effect.
Assay [15] can be described thus: BET inhibitor-based combinations targeting novel dependencies in MECOM-rearranged (r) AML: SET-2 cell line (AID 2202231).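 Note: plate controls were DMSO treated cells for no effect and wells without cells for full effect; nearly all actives have a fitted effect of over 35% in size.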 The settings on record: SET-2 AML cells viability, CellTiter-Glo luminescence, 48 h; viability: hits give low values, series mostly up to about 46 µM. Summed up:
as §1

Assay [16] has as its target Aldehyde dehydrogenase, mitochondrial (Homo sapiens) (UniProt P05091). Kind of assay: qHTS for Inhibitors of the Aldehyde Dehydrogenase Family (ALDH2) Confirmatory screens (AID 2061303; active = well fitted inhibition curve with a large enough effect; title and protocol of this record describe different tests; note: nearly all actives have a fitted effect of over 45% in size; note: potency is the fitted concentration of half-maximal effect).

Records with an inconclusive call do not appear. Unmarked numbers belong to inactive results. Active and inactive are the calls of the source. Unless noted, calls come from the whole dose curve; as a rule, active = well fitted curve in the direction sought with a large enough effect; inconclusive = small, poorly fitted or top-dose-only effect, or another doubt; inactive = no such curve, though single readings can be large; an effect the other way counts as inactive or inconclusive.

Cellular tumor antigen p53 (Homo sapiens), sequence (P04637 whole entry, looked up): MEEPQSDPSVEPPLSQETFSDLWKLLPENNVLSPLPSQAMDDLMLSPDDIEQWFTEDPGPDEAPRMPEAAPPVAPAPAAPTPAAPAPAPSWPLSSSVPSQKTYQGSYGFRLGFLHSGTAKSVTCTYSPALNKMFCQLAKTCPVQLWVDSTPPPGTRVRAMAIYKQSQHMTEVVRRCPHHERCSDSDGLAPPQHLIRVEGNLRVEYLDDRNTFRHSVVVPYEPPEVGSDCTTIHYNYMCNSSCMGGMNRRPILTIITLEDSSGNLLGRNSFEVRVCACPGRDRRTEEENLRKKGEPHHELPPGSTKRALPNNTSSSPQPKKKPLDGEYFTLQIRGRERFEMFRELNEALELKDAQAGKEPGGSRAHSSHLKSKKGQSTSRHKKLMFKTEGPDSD

Regarding `CC(=O)NCCc1c[nH]c2ccccc12`, the Potency result in assay [1], in assay [2], in assay [3], in [4] and in assay [5] was “inactive” throughout.

Turning to `CCCCCCCCCCCCCC(=O)O[C@@H]1[C@@H](C)[C@@]2(O)[C@@H](C=C(CO)C[C@@]3(O)C(=O)C(C)=C[C@@H]23)C2C(C)(C)[C@@]21OC(C)=O` (some centres undefined), the Potency result in assay [1], in assay [2] and in assay [4] was “inactive” each time.

In the case of `C[C@@H]1O[C@@H](O[C@H]2C[C@@H](O)[C@]3(CO)[C@H]4[C@H](O)C[C@]5(C)[C@@H](C6=CC(=O)OC6)CC[C@]5(O)[C@@H]4CC[C@]3(O)C2)[C@H](O)[C@H](O)[C@H]1O`, the Potency entry in [2], in assay [3], in assay [4] and in assay [5] was “inactive” throughout. For the same compound, the Potency in assay [6] is 66.1 nM (active); in assay [7] it was 93.4 nM (active); in assay [8], 83.3 nM (active); in [9] it was 83.3 nM (active); in [10], 46.8 nM (active).

As to `CC(Cc1ccc(OCC(=O)O)cc1)NCC(O)c1cccc(Cl)c1` (centres undefined), the Potency entry in assay [1], in [2] and in assay [4] was “inactive” throughout.

`CNc1ccc2oc(C[C@H]3O[C@@]4(CC[C@H]3C)O[C@H]([C@H](C)C(=O)c3ccc[nH]3)[C@H](C)C[C@H]4C)nc2c1C(=O)O`: the Potency result in assay [2] and in [4] was “inactive” each time.

With `CN1CCc2cc(O)cc3c2[C@H]1Cc1ccc(O)c(O)c1-3`, the Potency result in assay [2], in assay [11], in assay [13] and in assay [14] was “inactive” throughout. In addition, the Potency in assay [12] was 12.7 µM (active).

In the case of `CNCCc1c[nH]c2ccc(O)cc12`, the Potency entry in assay [1], in [2] and in [4] was “inactive” in each case.

Regarding `C[N+]1(C)CCN(c2ccccc2)CC1`, the Potency entry in assay [2] was “inactive”.

Consider `CN1CCC[C@@H]1Cc1c[nH]c2ccc(Nc3ncccc3[N+](=O)[O-])cc12`, for which the Potency result in assay [2], in assay [3], in assay [4] and in assay [5] was “inactive” throughout.

As to `NC(N)=Nc1ccc2[nH]c3c(c2c1)C[C@@]1(O)[C@H]2Cc4ccc(O)c5c4[C@@]1(CCN2CC1CC1)[C@H]3O5`, in assay [2], the Potency entry was “inactive”.

In the case of `Cc1cccc(C)c1NC1=NCCCS1`, the Potency entry in [2] and in assay [4] was “inactive” each time.

For the compound `NC(N)=NOCC[C@H](N)C(=O)O`, in assay [1], the Potency entry was “inactive”.

`Cc1c2ccncc2c(C)c2c1[nH]c1ccccc12`: the Potency result in [2] and in assay [4] was “inactive” throughout.

As for `CC(C)(C)NCC(O)c1ccccc1Cl` (centres undefined), the Potency result in [1], in assay [2] and in assay [4] was “inactive” throughout.

Consider `C[C@@H]1O[C@H](C[N+](C)(C)C)C[C@H]1O`, for which the Potency result in [1] and in [2] was “inactive” in each case.

As for `NNC(N)=O`, the Potency result in [2] was “inactive”.

`NCC(CC(=O)O)c1ccc(Cl)cc1` (centres undefined): the Potency entry in assay [2] and in assay [4] was “inactive” each time.

Regarding `C[C@H](Cc1ccc2c(c1)OC(C(=O)O)(C(=O)O)O2)NC[C@H](O)c1cccc(Cl)c1`, the Potency entry in [1], in [2] and in [4] was “inactive” throughout.

Regarding `O=C1/C(=C/c2ccccc2)C[C@@]2(O)[C@H]3Cc4ccc(O)c5c4[C@@]2(CCN3CC2CC2)[C@H]1O5`, in [1], the Potency is 21.3 µM (active). The Potency result in assay [2] and in [4] was “inactive” throughout.

`COC(=O)C1=CCCN(C)C1`: the Potency entry in assay [2] and in assay [4] was “inactive” in each case.

For `CN1C(=O)CCS(=O)(=O)C1c1ccc(Cl)cc1` (centres undefined), the Potency result in [2], in [4], in assay [6], in [7], in [8] and in [9] was “inactive” throughout. In assay [10], the Potency result is “inactive”. Besides, the viability in assay [15] was 123%.

`CCCN1CCc2cccc3c2[C@H]1Cc1ccc(O)c(O)c1-3`: in [2], the Potency result is “inactive”. The Potency in [12] is 22.5 µM (active).

Consider `CC(Cc1ccc(O)cc1)NCC(O)c1cc(O)cc(O)c1` (centres undefined), for which the Potency result in [2] and in [4] was “inactive” each time.

On to `O=c1[nH]c2ccccc2n1C1CCN(CCCC(c2ccc(F)cc2)c2ccc(F)cc2)CC1`, for which the Potency entry in [2], in [3], in assay [4] and in assay [5] was “inactive” each time.

`CCC1(C2=NCCN2)Cc2ccccc2O1` (centres undefined): the Potency result in assay [2] and in assay [4] was “inactive” throughout.

In the case of `CC(C)N(CCC(C(N)=O)(c1ccccc1)c1ccccn1)C(C)C` (centres undefined), the Potency entry in assay [2], in assay [3], in assay [4] and in assay [5] was “inactive” each time.

On to `CCCN1CCC[C@@H](c2cccc(O)c2)C1`, for which the Potency result in assay [1], in assay [2] and in assay [4] was “inactive” each time.

For the compound `C[N+](C)(C)CC(=O)O`, in [2], the Potency result is “inactive”.

Consider `C=C(C)[C@H]1CN[C@H](C(=O)O)[C@H]1CC(=O)O`, for which the Potency entry in [2] and in [4] was “inactive” in each case.

On to `NC(N)=NOCCC(N)C(=O)O` (centres undefined), for which the Potency result in [1], in [2] and in [4] was “inactive” throughout.

On to `Ic1ccccc1CNC1C2CCN(CC2)C1C(c1ccccc1)c1ccccc1` (centres undefined), for which the Potency result in assay [2] and in assay [4] was “inactive” each time.

Regarding `N[C@@H](Cn1oc(=O)[nH]c1=O)C(=O)O`, the Potency result in assay [1], in [2] and in assay [4] was “inactive” throughout.

With `N#C/C(=C\c1ccc(O)c(O)c1)C(N)=S`, the Potency is 8.96 µM (active) in assay [16]; 3.18 µM (active) in [11]; 1.01 µM (active) in assay [12]; 5.65 µM (active) in [13]; 1.42 µM (active) in assay [14].

Turning to `Cc1ccc(S(=O)(=O)N[C@@H](CCCCN)C(=O)CCl)cc1`, the Potency entry in [16], in assay [11] and in assay [12] was “inactive” throughout. The Potency in [13] was 12.7 µM (active).

`CC(=O)OCC1=C(C(=O)O)N2C(=O)C(NC(=O)CCCC(N)C(=O)O)C2SC1` (centres undefined): the Potency entry in assay [16] and in assay [12] was “inactive” throughout.

In the case of `CCOc1ccc(CCNC(=O)c2cc3ncccc3n2Cc2cccc(C)n2)cc1OCC`, the Potency result in assay [16], in assay [11], in assay [3], in assay [13] and in assay [5] was “inactive” in each case.

For `O=S(=O)(Nc1ccc(-c2ccccc2)cc1)c1ccc(NCc2cccc(Cl)c2O)cc1`, the Potency in [11] and in [13] was 25.2 µM (active) throughout. In assay [5], the Potency result was “inactive”.

Take `NC(N)=Nc1ccc2[nH]c3c(c2c1)C[C@@]1(O)C2Cc4ccc(O)c5c4[C@@]1(CCN2CC1CC1)[C@H]3O5`: the Potency entry in assay [11] is “inactive”.

In the case of `CC(=O)N(C)CC#CCN1CCC(O)CC1`, the Potency entry in assay [11] is “inactive”.
